Experimental findings from PubChem BioAssay (Tox21) are described below.

Values without a mark were called inactive. Results filed as inconclusive are left out. Active and inactive are the calls of the source. Unless noted, calls follow the shape of the dose curve; as a rule, active = well fitted curve in the direction sought with a large enough effect in the repeat runs; inconclusive = weak or mixed curves; inactive = no such curve, though single readings can be large; an effect the other way counts as inactive or inconclusive.

A short description of experiment [1]: qHTS assay to identify small molecule agonists of H2AX (AID 1224845; active = well fitted activation curve with a large enough effect in the signal ratio in the repeat runs, not every such curve was filed as active; the % refers to the signal ratio). Put shortly: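 Phospho-H2AX Ser139 measured by HTRF (ex 320 nm; em 665 and 620 nm) after 24 hr antibody incubation. Compounds, 15 concentrations, 0.76% DMSO, were applied to CHO-K1 cells for 3hr at 37C before lysis.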
On the technique in general: qHTS replaces the single test concentration by a dilution series.

Experiment [2] in a line: qHTS assay to identify small molecule agonists of the hypoxia (HIF-1) signaling pathway (AID 1224846; active = well fitted activation curve with a large enough effect in the signal ratio in the repeat runs, not every such curve was filed as active; the % refers to the signal ratio). Put shortly:
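Steps: seed ME-180 HRE-bla cells (2,000/well, 0.5% dialyzed FBS); incubate 5 hrs at 37C; pin-transfer compounds or DMSO; incubate 17 hrs; add LiveBLAzer B/G substrate CCF4-AM; measure reporter activation by FRET.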

Experiment [3] can be described thus: qHTS assay to identify small molecule agonists of H2AX - cell viability counter screen (AID 1224847; calls by dose curve; also: nearly all actives have a fitted effect of over 30% in size; also: potency is read from the fitted curve at half-maximal effect). In a few lines:
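We seed wild-type CHO-K1 cells overnight, treat them for 3 hr at 37C with compounds in 15-concentration series, and quantify remaining viability by CellTiter-Glo luminescence.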

Experiment [4] is described as follows: qHTS RealTime-Glo MT Cell Viability Assay in HepG2 cells - 24 hour (AID 1224867). Also: nearly all actives have a fitted effect of over 50% in size. Put shortly: (§1)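 HepG2 suspension premixed with RealTime-Glo reagents is plated at 600 cells per well and left 5 h at 37 C/5% CO2. Compounds in DMSO then go in, and bioluminescence reflecting viable cell number is recorded over 40 h.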
Experiment [5] is described as follows: qHTS RealTime-Glo MT Cell Viability Assay in HEK293 cells - 32 hour (AID 1224868). Also: top concentration of the series differs between compounds; nearly all actives have a fitted effect of over 50% in size. In a few lines: (§2)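 Reads taken at 0, 8, 16, 24, 32 and 40 h from the same wells. HEK293 cells (600/well) carried RealTime-Glo reagents from seeding, with compound added after a 5 h settle at 37 C.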
A short description of experiment [6]: A CellTox Green Cytotoxicity Assay to monitor cytotoxicity in HEK293 cells - 0 hour (AID 1224869). Also: nearly all actives have a fitted effect of over 50% in size. In a few lines: (§3)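 Cytotoxicity was tracked continuously in HEK293 cells by a DNA-binding dye excluded from viable cells. Compounds were transferred in DMSO 5 h after seeding; fluorescence was recorded at intervals up to 40 h.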
Experiment [7] is described as follows: qHTS RealTime-Glo MT Cell Viability Assay in HepG2 cells - 40 hour (AID 1224870). Also: nearly all actives have a fitted effect of over 50% in size. In a few lines: (§4)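 Real-time viability: cells seeded at 600 per well together with NanoLuc and cell-permeant prosubstrate, compounds added after 5 h incubation. Luminescence tracked at 0, 8, 16, 24, 32 and 40 h of exposure.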
The nature of experiment [8]: A CellTox Green Cytotoxicity Assay to monitor cytotoxicity in HEK293 cells - 40 hour (AID 1224871). Also: nearly all actives have a fitted effect of over 45% in size. Put shortly: as §3
Experiment [9] in a line: qHTS RealTime-Glo MT Cell Viability Assay in HEK293 cells - 16 hour (AID 1224872). Put shortly:
as §2

The nature of experiment [10]: qHTS RealTime-Glo MT Cell Viability Assay in HepG2 cells - 8 hour (AID 1224873). Also: nearly all actives have a fitted effect of over 55% in size. In a few lines: as §4
Experiment [11] in a line: qHTS RealTime-Glo MT Cell Viability Assay in HEK293 cells - 40 hour (AID 1224874). Also: nearly all actives have a fitted effect of over 50% in size. To be noted: RealTime-Glo luminescence; max response: stronger effect = lower value. Put shortly: (§5)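 Nonlytic bioluminescent viability monitoring. HEK293 at 600 cells/well with reagent; 5 h settle; compound transfer by pintool; plates held at 37 C and read at set time points.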
Experiment [12] in a line: A CellTox Green Cytotoxicity Assay to monitor cytotoxicity in HEK293 cells - 24 hour (AID 1224875). Also: series mostly up to about 77 µM; nearly all actives have a fitted effect of over 45% in size. In a few lines:
as §3

Experiment [13] in a line: A CellTox Green Cytotoxicity Assay to monitor cytotoxicity in HepG2 cells - 16 hour (AID 1224876). Also: nearly all actives have a fitted effect of over 45% in size. In a few lines:
(§6)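 Real-time, homogeneous cytotoxicity readout: dead-cell DNA staining by CellTox Green in HepG2 monolayers, fluorescence measured at timed intervals up to 40 h of continuous compound exposure.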

A short description of experiment [14]: qHTS RealTime-Glo MT Cell Viability Assay in HepG2 cells - 32 hour (AID 1224877). Also: nearly all actives have a fitted effect of over 55% in size. In a few lines:
as §1

The nature of experiment [15]: A CellTox Green Cytotoxicity Assay to monitor cytotoxicity in HepG2 cells - 24 hour (AID 1224878). Also: nearly all actives have a fitted effect of over 45% in size. Put shortly: as §6
Experiment [16] can be described thus: A CellTox Green Cytotoxicity Assay to monitor cytotoxicity in HepG2 cells - 40 hour (AID 1224879). Also: nearly all actives have a fitted effect of over 40% in size. Also: potency is read from the fitted curve at half-maximal effect. Put shortly: as §6
A short description of experiment [17]: qHTS RealTime-Glo MT Cell Viability Assay in HEK293 cells - 0 hour (AID 1224880). In a few lines: as §5
Experiment [18] in a line: A CellTox Green Cytotoxicity Assay to monitor cytotoxicity in HEK293 cells - 32 hour (AID 1224881). Also: nearly all actives have a fitted effect of over 40% in size. Put shortly: as §3
% is scaled to controls: 0 for no effect and ±100 for the full control effect.

For the compound `CCCC(=O)Cl`, the Potency entry in experiment [1], in experiment [3], in [4], in [5], in experiment [6] and in experiment [7] was “inactive” in each case. Also, the Potency result in experiment [8], in experiment [9], in experiment [10], in [12], in experiment [13] and in [14] was “inactive” in each case. The Potency result in [15], in experiment [16], in [17] and in experiment [18] was “inactive” each time. In experiment [2], the result was inactive. Also, in experiment [11], the max response is 17%.

With `O=NN1CCNCC1`, the Potency entry in [1], in [3], in experiment [4], in experiment [5], in experiment [6] and in [7] was “inactive” in each case. For the same compound, the Potency entry in experiment [9], in experiment [10], in [12], in experiment [13], in [14] and in [15] was “inactive” in each case. Further, the Potency result in [16], in experiment [17] and in experiment [18] was “inactive” in each case. The call in experiment [2] was inactive. Besides, the max response in [11] is 9.64%.

With `O=C(OC1CCCCC1)c1ccccc1C(=O)OC1CCCCC1`, the Potency entry in experiment [1], in experiment [4], in [5], in experiment [6], in experiment [7] and in experiment [8] was “inactive” throughout. The Potency result in experiment [9], in experiment [10], in experiment [12], in [13], in experiment [14] and in [15] was “inactive” each time. The Potency entry in experiment [16], in [17] and in [18] was “inactive” throughout. For the same compound, the call in experiment [2] was inactive. Also, the Potency in experiment [3] is 106 µM (active).

Consider `CCOC(=O)C(Cl)C(C)=O` (configuration not stated), for which the Potency entry in experiment [1], in experiment [3], in experiment [4], in experiment [5], in experiment [6] and in [7] was “inactive” each time. Besides, the Potency entry in experiment [9], in experiment [10], in experiment [12], in [13], in experiment [14] and in experiment [15] was “inactive” each time. The Potency entry in [17] and in experiment [18] was “inactive” in each case. In [2], the call was inactive. Moreover, the Potency in experiment [16] is 24.8 µM (active).

Regarding `CC(=O)CCC(C)=O`, the Potency entry in experiment [1], in experiment [3], in experiment [4], in experiment [5], in [6] and in experiment [7] was “inactive” in each case. For the same compound, the Potency result in experiment [9], in [10], in [12], in experiment [13], in experiment [14] and in [15] was “inactive” in each case. Moreover, the Potency result in experiment [16] and in [18] was “inactive” throughout. The call in experiment [2] was inactive. Besides, the max response in experiment [11] is 11.7%.

Consider `C#CCOC(C(=O)OCCN(C)C)(c1ccccc1)c1ccccc1`, for which the Potency entry in experiment [1], in [3], in experiment [4], in [5], in [6] and in [7] was “inactive” throughout. The Potency entry in experiment [8], in experiment [9], in experiment [10], in experiment [12], in experiment [13] and in [14] was “inactive” each time. Besides, the Potency result in experiment [15], in experiment [16], in experiment [17] and in experiment [18] was “inactive” throughout. In addition, in [2], the call was inactive.

In the case of `CCOS(C)(=O)=O`, the Potency result in experiment [1], in [3], in experiment [4], in [5], in experiment [6] and in experiment [7] was “inactive” each time. In addition, the Potency entry in experiment [8], in experiment [9], in [10], in experiment [12], in experiment [13] and in [14] was “inactive” in each case. In addition, the Potency result in experiment [15], in experiment [16], in experiment [17] and in experiment [18] was “inactive” in each case. Besides, in experiment [2], the outcome was inactive. Also, the max response in [11] is -7.66%.

In the case of `CCN(C)N=O`, the Potency result in [1], in experiment [3], in [4], in experiment [5], in experiment [6] and in experiment [7] was “inactive” throughout. For the same compound, the Potency result in [8], in experiment [9], in experiment [10], in experiment [12], in experiment [13] and in experiment [14] was “inactive” in each case. The Potency result in experiment [15], in experiment [16], in experiment [17] and in experiment [18] was “inactive” throughout. Further, in experiment [2], the compound was classed as inactive. In experiment [11], the max response was 2.13%.
